Results as given in PubChem BioAssay (EPA / NIEHS).
Results filed as inconclusive are left out. Active and inactive are the calls of the source. The calls were made as follows: active = hit-call score of the fitted dose curve at least 0.9, where 1 is the maximum; inconclusive = response in the unintended direction; inactive = score below 0.9.

These molecules were tested against human RAR-related Orphan Receptor gamma (RORg), RORC (gene 6097) (UniProt P51449) (assay: ATG_RORg_TRANS: Attagene TRANS-FACTORIAL HepG2 Assay for human RAR-related Orphan Receptor gamma (RORg) (AID 2283011)).
Sequence of human RAR-related Orphan Receptor gamma (RORg), RORC (gene 6097) (P51449 whole entry, looked up): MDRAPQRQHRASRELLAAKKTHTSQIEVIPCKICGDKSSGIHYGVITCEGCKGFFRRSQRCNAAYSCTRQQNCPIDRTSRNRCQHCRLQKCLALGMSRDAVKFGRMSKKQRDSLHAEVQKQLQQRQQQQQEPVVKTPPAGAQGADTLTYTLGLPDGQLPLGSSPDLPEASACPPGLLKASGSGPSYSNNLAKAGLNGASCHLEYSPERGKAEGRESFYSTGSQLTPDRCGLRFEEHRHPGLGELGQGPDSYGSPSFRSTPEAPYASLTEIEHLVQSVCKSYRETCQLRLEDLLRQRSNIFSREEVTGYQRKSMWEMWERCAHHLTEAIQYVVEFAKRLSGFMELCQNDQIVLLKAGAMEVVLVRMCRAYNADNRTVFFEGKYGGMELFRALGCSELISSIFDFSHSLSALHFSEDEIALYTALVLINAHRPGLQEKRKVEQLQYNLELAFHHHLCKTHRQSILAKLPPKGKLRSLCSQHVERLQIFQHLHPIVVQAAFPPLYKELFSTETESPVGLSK
Method: ATG_TRANS is a cell-based, multiplexed-readout assay that uses HepG2, a human liver cell line, with measurements taken at 24 hours after chemical dosing in a 24-well plate.ATG_RORg_TRANS is one of 30 assay component(s) measured or calculated from the ATG_TRANS assay. It is designed to make measurements of mRNA induction, a form of inducible reporter, as detected with fluorescence intensity signals by Reverse transcription polymerase chain reaction (RT-PCR) and Capillary electrophoresis technology.Data from the assay component ATG_RORg_TRANS was analyzed into 1 assay endpoint. This assay endpoint, ATG_RORg_TRANS, was analyzed in the positive analysis fitting direction relative to DMSO as the negative control and baseline of activity. Using a type of inducible reporter, measures of mRNA for gain-of-signal activity can be used to understand the reporter gene at the transcription factor-level as they relate to the gene RORC. Furthermore, this assay endpoint can be referred to as a primary readout, because this assay has produced multiple assay endpoints where this one serves a reporter gene function. To generalize the intended target to other relatable targets, this assay endpoint is annotated to the nuclear receptor intended target family, where the subfamily is orphan.
Human liver HepG2 cells are transiently transfected with multiple reporter transcription units (MRTUs) in 6-well plates using FuGene 6 reagent (Roche; 3 ml FuGene/1 mg DNA). The MRTU constructs are regulated by a cis-regulating element (promoter). […] A major difference between the CIS and TRANS system is that in CIS activities of endogenous TFs are measured, whereas the TRANS assay evaluates changes in activities of exogenous, chimeric NR-Gal4 proteins. […] At the end of 24 hour incubation, total RNA was isolated using TriZol reagent (Invitrogen). The isolated RNA is then reverse-transcribed using oligo(dT) primer and Mo-MLV reverse transcriptase (Invitrogen) with DNAse I (Ambion) treatment for 30 min. The one-tenth of the produced cDNA was amplified by PCR using Taq DNA polymerase (Invitrogen) and two reporter sequence-specific primers. The PCR products were fluorescently labeled by primer extension with 6-arboxyfluorescein (6-FAM) 5'-labeled reporter sequence-specific primer (2 min at 95 C, 20 s at 68 C and 10 min at 72 C) and these products were digested with 5U of HpaI (New England Biolabs) for 2h at 37 C. The fragments were purified using Qiaquick PCR columns (Qiagen), analyzed on an ABI 3130xL genetic analyzer (Applied Biosystems) with peak positions identified by using a set of X-rhodamine (ROX)-labeled MapMarker1000 molecular weight standards (BioVentures). The raw capillary electrophoresis data was processed using Attagraph software (Attagene).

Row | Structure (SMILES) | outcome
1 | CNC(=O)Oc1cccc2ccccc12 | inactive
2 | CC(C)N1C(=O)N(c2ccccc2)CSC1=NC(C)(C)C | inactive
3 | CCOP(=S)(OCC)Oc1nc(Cl)n(C(C)C)n1 | inactive
4 | CCOc1cc(C(C)(C)C)ccc1C1COC(c2c(F)cccc2F)=N1 (stereo not given) | inactive
5 | N#Cc1c[nH]cc1-c1cccc2c1OC(F)(F)O2 | inactive
6 | CC(C)N1C(=O)c2ccccc2NS1(=O)=O | inactive
7 | CS(=O)(=O)c1cc(C(F)(F)F)ccc1C(=O)c1cnoc1C1CC1 | inactive
8 | CC1(C)CON(Cc2ccccc2Cl)C1=O | inactive
9 | Nc1c(Cl)c(Cl)nc(C(=O)O)c1Cl | inactive
10 | COC(=O)NS(=O)(=O)c1ccc(N)cc1 | inactive
11 | COP(=O)(OC)O/C(C)=C/C(=O)N(C)C | inactive
12 | CS(=O)(=O)c1ccc(C(=O)C2C(=O)CCCC2=O)c([N+](=O)[O-])c1 | inactive
13 | O=C(Nc1ccccc1-c1ccc(Cl)cc1)c1cccnc1Cl | inactive
14 | COC(=O)N(C(=O)N1CO[C@@]2(C(=O)OC)Cc3cc(Cl)ccc3C2=N1)c1ccc(OC(F)(F)F)cc1 | inactive
15 | CO/N=C(/C1=NOCCO1)c1ccccc1Oc1ncnc(Oc2ccccc2Cl)c1F | inactive
16 | CCCCC(C#N)(Cn1cncn1)c1ccc(Cl)cc1 (stereo not given) | inactive
17 | Clc1cccc(C(Cl)(Cl)Cl)n1 | inactive
18 | CCOc1nc(F)cc2nc(S(=O)(=O)Nc3c(Cl)cccc3Cl)nn12 | inactive
19 | CCNP(=S)(OC)O/C(C)=C/C(=O)OC(C)C (stereo not given) | inactive
20 | CC(C)Oc1cccc(NC(=O)c2ccccc2C(F)(F)F)c1 | inactive

Row | Structure (SMILES) | outcome
21 | Cc1nc(N(C)C)nc(OC(=O)N(C)C)c1C | inactive
22 | C=C(C)CN(CC)c1c([N+](=O)[O-])cc(C(F)(F)F)cc1[N+](=O)[O-] | inactive
23 | O=c1n(Cl)c(=O)n(Cl)c(=O)n1Cl | inactive
24 | O=P(O)(O)CCCl | inactive
25 | CCN(CC)C(=O)C(C)Oc1cccc2ccccc12 (stereo not given) | inactive
26 | Cc1c(COC(=O)[C@@H]2[C@H](/C=C(\Cl)C(F)(F)F)C2(C)C)cccc1-c1ccccc1 | inactive
27 | COCC(C)N(C(=O)CCl)c1c(C)csc1C (stereo not given) | inactive
28 | CCN(CC)c1nc(C)cc(OP(=S)(OC)OC)n1 | inactive
29 | CCOP(=O)(OCC)Oc1nc(Cl)c(Cl)cc1Cl | inactive
30 | CN=C=S | inactive
31 | CCSC(=O)N1CCCCCC1 | inactive
32 | Cc1cnc(C2=NC(C)(C(C)C)C(=O)N2)c(C(=O)O)c1 (stereo not given) | inactive
33 | CC1(C)C(C=C(Cl)Cl)C1C(=O)OC(C#N)c1cccc(Oc2ccccc2)c1 (stereo not given) | inactive
34 | CCNC(=O)NC(=O)C(C#N)=NOC | inactive
35 | COc1cc(OC)nc(NC(=O)NS(=O)(=O)c2ncccc2OCC(F)(F)F)n1 | inactive
36 | CCCN(CC)CC1COC2(CCC(C(C)(C)C)CC2)O1 (stereo not given) | inactive
37 | COP(=S)(OC)SCn1nnc2ccccc2c1=O | inactive
38 | CCC(C)n1c(=O)[nH]c(C)c(Br)c1=O (stereo not given) | inactive
39 | CCOc1nc(C(Cl)(Cl)Cl)ns1 | inactive
40 | CCCCC(O)(Cn1cncn1)c1ccc(Cl)cc1Cl (stereo not given) | inactive
